Compound activity from PubChem.
DT40 TDP1 CPT = DT40-hTDP1 cell growth loss with CPT | chicken DT40 Tdp1-/-;hTDP1 cells + 20 nM CPT, ATP luminescence, 48 h | actives 12% (n = 420,000) | Potency, µM (top dose mostly 46.2 µM), for inactives: at the top dose activity change, negative = growth inhibition, most hits filed as inhibitors; also: nearly all actives have a fitted effect of over 55% in size
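Cell growth measured by CellTiter-Glo luminescence after a minimum 48 h, 37 C compound exposure with 20 nM CPT in Tdp1-knockout DT40 cells stably expressing hTDP1, seeded 400/well; qHTS titration format.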
GCN5L2 inh = blocks human GCN5L2 histone acetyltransferase; Potency, µM (series often up to 58.9 µM), without a hit: top-dose activity change, negative = inhibition, hits mostly inhibitors; GCN5L2 HAT assay, ThioGlo1 CoA-SH fluorescence; AID 504327; actives 0.21% (n = 390,000); Q92830
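Compounds, pin-transferred from DMSO stocks, meet 20nM GCN5L2 for 15 min before the reaction begins with H3(1-25) peptide (75uM) and acetyl-CoA (70uM). Thiol-reactive ThioGlo1 reports CoA release over 20 min at room temperature.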
VDR inh = vitamin D3 receptor (human) inhibition. P11473. VDR-SRC2-3 peptide fluorescence polarization, 2 h. Potency, µM, without a hit: max response, negative = inhibition, actives largely listed as inhibitors. actives 0.93% (n = 400,000). AID 504847
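VDR–SRC2-3 interaction, FP format. Cmpds 23 nl via pintool, brief spin, 2 h ambient incubation.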
TDP1 block = inhibitors of human tyrosyl-DNA phosphodiesterase TDP1; actives 0.28% (n = 350,000); Potency, µM (series often up to 130 µM), for the others: at the highest dose activity change, negative = inhibition, hits mostly inhibitors; recombinant TDP1, AlphaScreen DNA substrate cleavage; also: nearly all actives have a fitted effect of over 40% in size
Target sequence (Q9NUW8 whole entry, looked up): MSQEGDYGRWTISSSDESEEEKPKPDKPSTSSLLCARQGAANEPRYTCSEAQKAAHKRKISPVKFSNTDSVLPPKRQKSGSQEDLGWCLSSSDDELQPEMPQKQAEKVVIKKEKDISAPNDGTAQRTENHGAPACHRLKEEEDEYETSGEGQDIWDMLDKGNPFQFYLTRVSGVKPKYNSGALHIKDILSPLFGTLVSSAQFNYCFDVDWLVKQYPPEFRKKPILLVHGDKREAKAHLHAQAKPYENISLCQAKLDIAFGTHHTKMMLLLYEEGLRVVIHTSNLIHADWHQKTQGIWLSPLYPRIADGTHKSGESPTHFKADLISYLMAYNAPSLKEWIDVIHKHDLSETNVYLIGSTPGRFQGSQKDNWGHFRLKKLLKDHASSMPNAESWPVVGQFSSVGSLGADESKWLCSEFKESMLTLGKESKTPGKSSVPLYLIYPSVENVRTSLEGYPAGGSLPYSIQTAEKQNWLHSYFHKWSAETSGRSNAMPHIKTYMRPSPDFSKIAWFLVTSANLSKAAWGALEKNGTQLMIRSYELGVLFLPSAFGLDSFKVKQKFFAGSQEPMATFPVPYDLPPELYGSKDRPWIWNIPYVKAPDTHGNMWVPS
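Signal: AlphaScreen proximity between streptavidin donor and anti-FITC acceptor beads on intact substrate. Reaction: Tdp1 1 nM, substrate 15 nM final, 5 min RT after 15 min compound preincubation.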
PLK1 PBD inh = inhibitors of human PLK1 polo-box domain binding; Potency, µM, for the others: max response, negative = inhibition, usual class: inhibitors; Plk1 PBD binding of FITC phosphopeptide, fluorescence polarization; actives 2.8% (n = 360,000); P53350; AID 720504; also: series mostly up to about 57 µM; nearly all actives have a fitted effect of over 65% in size
TDP1 cell noCPT = qHTS for Inhibitors of human tyrosyl-DNA phosphodiesterase 1 (TDP1): qHTS in cells in absence of CPT. DT40 Tdp1-/- hTDP1 cells, no CPT, ATP luminescence, 48 h. AID 686978, 2013. actives 15% (n = 420,000). Potency, µM (top dose mostly 46.2 µM), for inactives: top-dose activity change, negative = growth inhibition, most hits filed as inhibitors; also: nearly all actives have a fitted effect of over 55% in size
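Growth kinetics read by CellTiter-Glo luminescence after ≥48 hr at 37 °C. Cells: DT40 Tdp1-/- stably carrying human TDP1, 400 per well, compound exposure in the absence of CPT (DMSO vehicle).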
Starred values were filed as active, the others as inactive; ! = not confirmed by another sample; [ ] = another dose, or the depositor's remark. This is a sample that favours compounds with a hit; in the whole collection about 18% have one here. Calls follow the shape of the dose curve; as a rule, active = well fitted curve in the direction sought with a large enough effect; inconclusive = small, poorly fitted or top-dose-only effect, or another doubt; inactive = no such curve, though single readings can be large; an effect the other way counts as inactive or inconclusive. % is scaled to controls: 0 for no effect and ±100 for the full control effect; potency is read from the fitted curve at half-maximal effect.

CC1(C)Cc2c(sc3nc(-c4cccs4)n(N)c(=O)c23)CO1 was read as DT40 TDP1 CPT 16.4µM*, GCN5L2 inh -4.2%, VDR inh 12.6%, TDP1 block -6.2%, PLK1 PBD inh -6.7% and TDP1 cell noCPT 23.1µM*.
`COc1cccc(C2=Nn3c(nnc3-c3ccc(OC)cc3OC)SC2)c1` gave TDP1 block 10.9%.
Screening CC(C)Oc1ccc(C2c3c(oc4ccccc4c3=O)C(=O)N2CCCN2CCOCC2)cc1 (centres undefined) returned DT40 TDP1 CPT 25.9µM*, GCN5L2 inh 4.0%, VDR inh -1.6%, TDP1 block 7.1%, PLK1 PBD inh -27.2% and TDP1 cell noCPT inconclusive.
CCOc1ccc(NC(=S)N(C)C)cc1 was read as DT40 TDP1 CPT 0.7%, GCN5L2 inh 1.3%, VDR inh -12.0%, TDP1 block 4.7%, PLK1 PBD inh 1.1% and TDP1 cell noCPT 2.9%.
`C[C@H](NC(=O)c1nc[nH]c1C(=O)NCc1ccc(CNC(=O)OC(C)(C)C)cc1)c1ccccc1` gave DT40 TDP1 CPT inconclusive, GCN5L2 inh -9.0%, VDR inh inconclusive, TDP1 block -0.2%, PLK1 PBD inh -4.2% and TDP1 cell noCPT inconclusive.
Screening Cc1ccccc1C(=O)n1nc(-c2ccco2)nc1NCc1ccc(Cl)cc1 returned DT40 TDP1 CPT inconclusive, GCN5L2 inh -5.0%, VDR inh 9.0%, TDP1 block 1.2% and TDP1 cell noCPT inconclusive.
For Cc1ccc(C(O)c2ccc(-n3ccnc3)cc2)cc1 (centres undefined) the results were DT40 TDP1 CPT inconclusive, GCN5L2 inh -7.3%, VDR inh -12.2%, PLK1 PBD inh -9.9% and TDP1 cell noCPT 14.6µM*.
For Nc1nonc1-n1nnc(C(=O)N/N=C/c2cccc(Cl)c2)c1-c1cccs1 the results were DT40 TDP1 CPT -26.5%, GCN5L2 inh -10.8%, VDR inh 6.1%, TDP1 block 4.1%, PLK1 PBD inh -3.3% and TDP1 cell noCPT -10.4%.
For COc1ccccc1NC(=S)NC1CCC(CC2CCC(NC(=S)Nc3ccccc3OC)CC2)CC1 (centres undefined) the results were DT40 TDP1 CPT 10.3µM*, GCN5L2 inh -5.0%, VDR inh -2.8%, TDP1 block 6.9%, PLK1 PBD inh -4.3% and TDP1 cell noCPT 13µM*.
`CCc1nc2ccccc2c(C(=O)OCC(=O)Nc2cccc(S(=O)(=O)NC3=NCCCCC3)c2)c1C` gave DT40 TDP1 CPT 16.4µM*, GCN5L2 inh -7.7%, VDR inh -3.1%, PLK1 PBD inh 2.6% and TDP1 cell noCPT 4.61µM*.
`C#CCOc1nc2c(c(=O)n(C)c(=O)n2C)n1Cc1ccccc1` gave DT40 TDP1 CPT 11.6µM*, GCN5L2 inh 2.2%, VDR inh -3.9%, TDP1 block 2.8%, PLK1 PBD inh -4.7% and TDP1 cell noCPT 11.6µM*.
`Cc1ccc(/C=N/Nc2cccc3cccnc23)c(O)c1` gave DT40 TDP1 CPT -7.3%, GCN5L2 inh -10.7%, VDR inh -17.3%, TDP1 block 11.5%, PLK1 PBD inh 0.9% and TDP1 cell noCPT inconclusive.
For CC(=O)NC(C)(c1ccccc1)c1nc(-c2cc(F)cc(F)c2)cs1 (centres undefined) the results were DT40 TDP1 CPT inconclusive, PLK1 PBD inh -8.3% and TDP1 cell noCPT inconclusive.
`CCc1ccc(N2CC(C(=O)OCC(=O)Nc3ccc([N+](=O)[O-])cc3)CC2=O)cc1` (centres undefined) gave DT40 TDP1 CPT 3.0%, GCN5L2 inh -3.7%, VDR inh 5.6%, TDP1 block 2.2%, PLK1 PBD inh -0.3% and TDP1 cell noCPT -3.7%.
For Cc1cccc(-n2c(O)c(C=NC3CCS(=O)(=O)C3)c3ccccc3c2=O)c1 (centres undefined) the results were DT40 TDP1 CPT 13µM*, GCN5L2 inh -4.0%, VDR inh -0.7%, TDP1 block -9.9%, PLK1 PBD inh -3.8% and TDP1 cell noCPT inconclusive.
Screening CN(Cc1cccnc1)Cc1cn(C)nc1-c1cccc(Cl)c1 returned DT40 TDP1 CPT inconclusive, GCN5L2 inh -4.8%, VDR inh -4.5%, TDP1 block 2.2%, PLK1 PBD inh -3.9% and TDP1 cell noCPT 15.8µM*!.
`O=C(N/N=C/c1ccc2cccnc2c1)c1nc2ccccc2c(=O)[nH]1` gave DT40 TDP1 CPT -25.7%, GCN5L2 inh -9.1%, VDR inh 27.6%, TDP1 block -7.7%, PLK1 PBD inh 0.5% and TDP1 cell noCPT -21.3%.
Screening CCOC(=O)c1ccc(N2CCN(c3cc(C)ccc3C)CC2)c(NC(=O)Nc2ccc(Cl)cc2)c1 returned DT40 TDP1 CPT 4.61µM*, GCN5L2 inh -9.0%, VDR inh 10.8%, TDP1 block 2.6% and TDP1 cell noCPT 4.61µM*.
N#Cc1ccc(C23CC4(C2)[C@H](CN(Cc2cccnc2)[C@@H]4c2ccccc2)C3c2ccccc2)cc1 (some centres undefined) was read as DT40 TDP1 CPT 9.2µM*, GCN5L2 inh -13.8%, VDR inh -5.5%, TDP1 block 12.9%, PLK1 PBD inh -6.6% and TDP1 cell noCPT 7.31µM*.
Screening COC(=O)[C@@]1(Cc2ccc(OC)cc2)[C@H]2c3cc(C(=O)N4CCCC4)n(Cc4cc(F)c(F)c(F)c4)c3C[C@H]2CN1C(=O)c1ccccc1 returned TDP1 block 14.1%.
For COc1ccc(C(=O)Nc2nc3c(s2)CCc2cc(OC)ccc2-3)cc1 the results were DT40 TDP1 CPT 23.1µM*, GCN5L2 inh -27.1%, VDR inh -12.7%, TDP1 block 0.0% and TDP1 cell noCPT 25.9µM*.
Screening Cn1nc(-c2ccccc2)c2ncc(C(F)(F)F)cc21 returned DT40 TDP1 CPT 6.7%, GCN5L2 inh -2.9%, VDR inh -8.7%, TDP1 block -2.6%, PLK1 PBD inh -14.2% and TDP1 cell noCPT -2.9%.
Screening CCOC(=O)C(CC)n1nc(C)n2c(cc3sccc32)c1=O (centres undefined) returned DT40 TDP1 CPT 11.6µM*, GCN5L2 inh -2.3%, VDR inh 4.1%, TDP1 block 3.1%, PLK1 PBD inh -2.5% and TDP1 cell noCPT 11.6µM*.
Cc1ccccc1CN1CCN(S(=O)(=O)c2ccc(F)cc2)CC1 was read as DT40 TDP1 CPT inconclusive, GCN5L2 inh -4.3%, VDR inh -23.7%, PLK1 PBD inh -0.5% and TDP1 cell noCPT inconclusive.
Cc1ccc(S(=O)(=O)Nc2cccc3ccccc23)cc1 was read as VDR inh 15.0% and TDP1 block -0.4%.
`CCN(CC(=O)Nc1ccc(S(=O)(=O)N2CCCCC2)cc1)Cc1ccccc1` gave DT40 TDP1 CPT 11.6µM*, GCN5L2 inh -2.5%, VDR inh -4.6%, TDP1 block 9.9%, PLK1 PBD inh -8.7% and TDP1 cell noCPT inconclusive.
Screening COc1ccc(NC(=O)c2c(NCc3ccc(OC)c(OC)c3OC)sc3c2CCC3)c(OC)c1 returned DT40 TDP1 CPT 13µM*, GCN5L2 inh -11.8%, VDR inh -7.0%, TDP1 block 10.4% and TDP1 cell noCPT 14.6µM*.
